Test results published in the supplement of paper PMC10849652.
About 7,900 targets were measured; listed, in parts, are those with a hit and a random draw of the rest. About 0.6% of all pairs of compound and target were hits. A number with no mark means an inactive call.

Legend:
Experiment in all cases: log2 fold change, soluble protein after heating vs DMSO (PISA); higher = thermal stabilisation; K562 cells, 10 uM, 30 min; active = over 0.2 and 3.5 SD of the protein, either way, in both replicates (recomputed)
[1] = compound: CS(=O)(=O)c1ccc(-c2cnc(N)c(C(=O)Nc3ccccc3)n2)cc1
Procedure, shortened: (§1)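 Thermal stability values are relative to control samples and come from duplicates. They are expressed as log2 fold changes. For measurement, K562 cells (2×10^6 cells/mL) received 10 μM compound for 30 min, and aliquots were heated for 3 min over 48°C-58°C, pooled, and extracted at 4°C in PBS with 0.5% NP-40. Soluble protein, the supernatant after 21,000xg for 90 min, was quantified by TMTpro 16plex LC-MS/MS with equalised channel sums.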

crizotinib = compound: C[C@@H](Oc1cc(-c2cnn(C3CCNCC3)c2)cnc1N)c1c(Cl)ccc(F)c1Cl [crizotinib]
Procedure, shortened: as §1

[2] = compound: C[C@@H]1COCCN1C2=NC(=NC(=C2)C3(CC3)S(=O)(=O)C)C4=C5C=CNC5=CC=C4
Procedure, shortened: as §1

[3] = compound: C[C@H](C1=CC=C(C=C1)C(=O)NC2=C3C=CNC3=NC=C2)N
Procedure, shortened: as §1

duvelisib = compound: C[C@H](Nc1ncnc2nc[nH]c12)c1cc2cccc(Cl)c2c(=O)n1-c1ccccc1 [duvelisib]
Procedure, shortened: as §1

gandotinib = compound: Cc1cc(Nc2cc(CN3CCOCC3)c3nc(C)c(Cc4ccc(Cl)cc4F)n3n2)n[nH]1 [gandotinib]
Procedure, shortened: as §1

tozasertib = compound: Cc1cc(Nc2cc(N3CCN(C)CC3)nc(Sc3ccc(NC(=O)C4CC4)cc3)n2)n[nH]1 [tozasertib]
Procedure, shortened: as §1

[4] = compound: Cc1cc(SCc2sc(-c3ccc(C(F)(F)F)cc3)nc2C)ccc1OCC(=O)O
Procedure, shortened: as §1

doramapimod = compound: Cc1ccc(-n2nc(C(C)(C)C)cc2NC(=O)Nc2ccc(OCCN3CCOCC3)c3ccccc23)cc1 [doramapimod]
Procedure, shortened: as §1

ispinesib = compound: Cc1ccc(C(=O)N(CCCN)[C@@H](c2nc3cc(Cl)ccc3c(=O)n2Cc2ccccc2)C(C)C)cc1 [ispinesib]
Procedure, shortened: as §1

bafetinib = compound: Cc1ccc(NC(=O)c2ccc(CN3CC[C@H](N(C)C)C3)c(C(F)(F)F)c2)cc1Nc1nccc(-c2cncnc2)n1 [bafetinib]
Procedure, shortened: as §1

[5] = compound: Cc1cccc(CC(=O)N2CCc3c2ccc(-c2cn(C)c4ncnc(N)c24)c3F)n1
Procedure, shortened: as §1

nilotinib = compound: Cc1cn(-c2cc(NC(=O)c3ccc(C)c(Nc4nccc(-c5cccnc5)n4)c3)cc(C(F)(F)F)c2)cn1 [nilotinib]
Procedure, shortened: as §1

[6] = compound: Cc1nc(Nc2n[nH]c3c2CN(C(=O)N[C@H](CN(C)C)c2ccccc2)C3(C)C)c2sccc2n1
Procedure, shortened: as §1

dasatinib = compound: Cc1nc(Nc2ncc(C(=O)Nc3c(C)cccc3Cl)s2)cc(N2CCN(CCO)CC2)n1 [dasatinib]
Procedure, shortened: as §1

[7] = compound: Cc1ncc(-c2ccnc(Nc3ccc(S(C)(=O)=O)cc3)n2)n1C(C)C
Procedure, shortened: as §1

[8] = compound: Cn1cc(-c2ccc3c(c2)CCN3C(=O)Cc2cccc(C(F)(F)F)c2)c2c(N)ncnc21
Procedure, shortened: as §1

[9] = compound: Cn1cc(-c2ccc3nnc(C(F)(F)c4ccc5ncccc5c4)n3n2)cn1
Procedure, shortened: as §1

tipifarnib = compound: Cn1cncc1[C@@](N)(c1ccc(Cl)cc1)c1ccc2c(c1)c(-c1cccc(Cl)c1)cc(=O)n2C [tipifarnib]
Procedure, shortened: as §1

mubritinib = compound: FC(F)(F)c1ccc(/C=C/c2nc(COc3ccc(CCCCn4ccnn4)cc3)co2)cc1 [mubritinib]
Procedure, shortened: as §1

Chain of UniProt O75446 (O75446 whole entry, looked up): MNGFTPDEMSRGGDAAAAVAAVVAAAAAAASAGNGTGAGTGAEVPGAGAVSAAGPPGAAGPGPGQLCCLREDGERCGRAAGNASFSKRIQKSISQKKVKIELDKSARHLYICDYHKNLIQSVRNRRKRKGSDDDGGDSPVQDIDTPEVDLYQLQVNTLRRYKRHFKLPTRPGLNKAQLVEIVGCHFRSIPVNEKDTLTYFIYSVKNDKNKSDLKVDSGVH
Chain of UniProt Q96EV2 (Q96EV2 whole entry, looked up): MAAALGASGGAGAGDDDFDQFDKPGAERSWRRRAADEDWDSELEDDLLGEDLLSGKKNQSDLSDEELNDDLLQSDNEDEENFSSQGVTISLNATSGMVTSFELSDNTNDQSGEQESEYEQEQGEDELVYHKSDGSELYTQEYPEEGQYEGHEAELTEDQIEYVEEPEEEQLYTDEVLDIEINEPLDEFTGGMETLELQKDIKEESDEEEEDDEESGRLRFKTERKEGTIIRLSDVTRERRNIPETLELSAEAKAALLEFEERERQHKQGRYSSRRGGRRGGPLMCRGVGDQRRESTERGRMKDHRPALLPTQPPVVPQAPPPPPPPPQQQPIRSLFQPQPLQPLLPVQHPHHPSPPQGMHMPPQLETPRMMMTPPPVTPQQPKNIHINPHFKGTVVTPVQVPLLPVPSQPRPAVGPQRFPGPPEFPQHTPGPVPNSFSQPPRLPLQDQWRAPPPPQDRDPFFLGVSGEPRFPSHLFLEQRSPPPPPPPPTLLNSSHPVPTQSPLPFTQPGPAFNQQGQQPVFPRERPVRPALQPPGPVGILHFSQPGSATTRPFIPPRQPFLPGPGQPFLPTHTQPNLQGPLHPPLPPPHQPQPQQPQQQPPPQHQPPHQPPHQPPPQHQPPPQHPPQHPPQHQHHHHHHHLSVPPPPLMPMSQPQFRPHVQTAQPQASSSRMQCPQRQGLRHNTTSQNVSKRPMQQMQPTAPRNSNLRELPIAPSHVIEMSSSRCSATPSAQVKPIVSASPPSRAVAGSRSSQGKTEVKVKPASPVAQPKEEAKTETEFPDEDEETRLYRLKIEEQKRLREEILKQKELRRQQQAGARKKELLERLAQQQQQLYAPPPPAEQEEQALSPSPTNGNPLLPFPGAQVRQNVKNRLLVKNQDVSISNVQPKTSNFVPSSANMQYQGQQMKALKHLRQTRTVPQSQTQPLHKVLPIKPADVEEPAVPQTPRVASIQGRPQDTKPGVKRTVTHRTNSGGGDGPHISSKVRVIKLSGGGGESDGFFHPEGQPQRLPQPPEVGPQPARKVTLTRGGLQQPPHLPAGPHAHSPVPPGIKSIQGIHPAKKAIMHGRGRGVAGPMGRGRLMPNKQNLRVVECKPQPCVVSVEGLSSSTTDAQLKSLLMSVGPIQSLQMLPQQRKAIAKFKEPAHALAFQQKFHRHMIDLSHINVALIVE
Chain of UniProt Q9H2X9 (Q9H2X9 whole entry, looked up): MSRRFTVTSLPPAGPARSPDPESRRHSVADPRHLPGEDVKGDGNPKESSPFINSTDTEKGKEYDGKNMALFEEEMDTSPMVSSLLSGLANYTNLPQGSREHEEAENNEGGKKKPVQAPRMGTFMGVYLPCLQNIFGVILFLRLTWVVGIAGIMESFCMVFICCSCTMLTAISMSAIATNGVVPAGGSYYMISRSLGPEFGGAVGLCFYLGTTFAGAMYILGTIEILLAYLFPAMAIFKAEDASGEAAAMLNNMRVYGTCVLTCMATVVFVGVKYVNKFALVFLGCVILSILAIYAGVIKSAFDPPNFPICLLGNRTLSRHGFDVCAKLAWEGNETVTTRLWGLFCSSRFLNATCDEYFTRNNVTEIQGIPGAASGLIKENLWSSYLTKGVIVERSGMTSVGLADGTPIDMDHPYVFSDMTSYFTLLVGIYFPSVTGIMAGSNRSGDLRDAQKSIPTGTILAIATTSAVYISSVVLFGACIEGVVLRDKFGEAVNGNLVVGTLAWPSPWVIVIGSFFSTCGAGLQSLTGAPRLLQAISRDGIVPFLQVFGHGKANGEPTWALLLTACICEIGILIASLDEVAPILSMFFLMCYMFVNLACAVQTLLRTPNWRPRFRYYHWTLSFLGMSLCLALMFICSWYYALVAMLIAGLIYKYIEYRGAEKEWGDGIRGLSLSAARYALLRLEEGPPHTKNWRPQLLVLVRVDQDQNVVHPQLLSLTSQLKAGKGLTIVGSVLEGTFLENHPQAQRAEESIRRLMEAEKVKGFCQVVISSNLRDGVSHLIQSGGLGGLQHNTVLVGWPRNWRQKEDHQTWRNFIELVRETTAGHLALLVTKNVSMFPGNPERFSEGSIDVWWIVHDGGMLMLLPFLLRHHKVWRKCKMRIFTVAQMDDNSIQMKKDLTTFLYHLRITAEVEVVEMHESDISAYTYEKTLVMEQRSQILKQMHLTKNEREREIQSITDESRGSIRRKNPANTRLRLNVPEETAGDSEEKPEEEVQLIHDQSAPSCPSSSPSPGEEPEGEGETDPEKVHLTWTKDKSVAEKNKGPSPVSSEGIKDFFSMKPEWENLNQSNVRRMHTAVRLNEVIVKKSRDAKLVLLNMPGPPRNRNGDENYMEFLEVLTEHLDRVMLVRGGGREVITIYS
Chain of UniProt O14796 (O14796 whole entry, looked up): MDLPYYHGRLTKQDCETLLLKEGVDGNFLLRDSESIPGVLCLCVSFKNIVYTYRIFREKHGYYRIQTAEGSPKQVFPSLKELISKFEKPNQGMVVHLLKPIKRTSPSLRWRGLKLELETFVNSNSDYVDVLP
Chain of UniProt Q8N0T1 (Q8N0T1 whole entry, looked up): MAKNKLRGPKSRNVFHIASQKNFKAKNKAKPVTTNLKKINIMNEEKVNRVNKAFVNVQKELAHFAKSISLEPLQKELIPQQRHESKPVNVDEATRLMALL
Chain of UniProt Q8TBN0 (Q8TBN0 whole entry, looked up): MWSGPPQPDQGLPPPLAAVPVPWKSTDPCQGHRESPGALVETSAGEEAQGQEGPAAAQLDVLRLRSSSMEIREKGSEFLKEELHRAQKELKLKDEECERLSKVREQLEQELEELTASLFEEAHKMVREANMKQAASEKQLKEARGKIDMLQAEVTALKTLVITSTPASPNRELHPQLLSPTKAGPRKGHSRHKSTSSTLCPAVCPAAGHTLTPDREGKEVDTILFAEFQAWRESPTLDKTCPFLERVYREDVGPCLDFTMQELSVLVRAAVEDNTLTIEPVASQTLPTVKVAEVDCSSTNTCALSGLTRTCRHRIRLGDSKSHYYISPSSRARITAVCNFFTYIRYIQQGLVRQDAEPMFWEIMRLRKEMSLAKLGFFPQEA
Chain of UniProt P52306 (P52306 whole entry, looked up): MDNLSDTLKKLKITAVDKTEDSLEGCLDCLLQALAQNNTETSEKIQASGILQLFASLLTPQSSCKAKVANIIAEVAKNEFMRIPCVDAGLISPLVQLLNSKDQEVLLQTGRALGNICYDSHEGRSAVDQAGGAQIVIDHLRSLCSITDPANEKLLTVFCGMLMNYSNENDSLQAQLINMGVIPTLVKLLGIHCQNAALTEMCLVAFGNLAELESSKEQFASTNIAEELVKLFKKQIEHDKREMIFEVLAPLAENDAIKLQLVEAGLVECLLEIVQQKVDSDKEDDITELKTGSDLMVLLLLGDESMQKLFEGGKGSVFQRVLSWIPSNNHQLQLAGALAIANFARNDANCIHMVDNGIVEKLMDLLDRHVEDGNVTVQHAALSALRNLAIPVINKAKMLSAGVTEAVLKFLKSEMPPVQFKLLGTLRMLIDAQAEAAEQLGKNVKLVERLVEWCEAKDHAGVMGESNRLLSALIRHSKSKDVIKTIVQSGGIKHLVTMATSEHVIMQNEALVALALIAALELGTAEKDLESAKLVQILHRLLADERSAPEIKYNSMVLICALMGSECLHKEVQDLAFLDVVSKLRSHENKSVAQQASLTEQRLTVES
Chain of UniProt Q86UA6 (Q86UA6 whole entry, looked up): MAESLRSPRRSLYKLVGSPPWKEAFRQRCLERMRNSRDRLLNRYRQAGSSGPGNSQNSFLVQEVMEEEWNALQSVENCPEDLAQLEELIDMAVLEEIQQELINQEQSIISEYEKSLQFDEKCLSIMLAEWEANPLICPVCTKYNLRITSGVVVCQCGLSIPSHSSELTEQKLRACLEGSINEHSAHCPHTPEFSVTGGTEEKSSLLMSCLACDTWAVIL
Chain of UniProt Q92930 (Q92930 whole entry, looked up): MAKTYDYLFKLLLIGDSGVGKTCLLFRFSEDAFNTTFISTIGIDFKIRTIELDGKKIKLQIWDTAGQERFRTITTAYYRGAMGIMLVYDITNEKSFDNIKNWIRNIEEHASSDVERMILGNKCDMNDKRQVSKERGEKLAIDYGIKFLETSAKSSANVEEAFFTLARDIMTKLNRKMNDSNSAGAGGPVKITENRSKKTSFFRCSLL

| Target | log2 fold change [1] | log2 fold change (crizotinib) | log2 fold change [2] | log2 fold change [3] | log2 fold change (duvelisib) | log2 fold change (gandotinib) | log2 fold change (tozasertib) | log2 fold change [4] | log2 fold change (doramapimod) | log2 fold change (ispinesib) | log2 fold change (bafetinib) | log2 fold change [5] | log2 fold change (nilotinib) | log2 fold change [6] | log2 fold change (dasatinib) | log2 fold change [7] | log2 fold change [8] | log2 fold change [9] | log2 fold change (tipifarnib) | log2 fold change (mubritinib) |
| --- | --- | --- | --- | --- | --- | --- | --- | --- | --- | --- | --- | --- | --- | --- | --- | --- | --- | --- | --- | --- |
| RPS9 (UniProt P46781) | -0.075 | 0.02 | -0.401 | 0.278 | -0.146 | 0.188 | 0.055 | 0.024 | 0.174 | -0.04 | 0.318 | -0.001 | 0.003 | 0.206 | 0.106 | -0.035 | -0.176 | -0.088 | 0.067 | -0.09 |
| ROCK2 (UniProt O75116) | 0.033 | -0.041 | 0.026 | 0.392 (active) | 0.025 | -0.049 | -0.035 | 0.004 | 0.007 | -0.049 | -0.033 | -0.006 | -0.05 | -0.202 | -0.064 | 0.009 | -0.091 | 0.014 | -0.008 | 0.013 |
| RETREG3 (UniProt Q86VR2) | 0.016 | -0.076 | 0.081 | 0.024 | 0.005 | 0.007 | 0.006 | 0.033 | -0.052 | -0.459 (active) | -0.164 | -0.032 | 0.015 | 0.003 | -0.045 | 0.033 | -0.007 | 0.11 | -0.034 | 0 |
| RAB8B (UniProt Q92930) | -0.212 | 0 | -0.046 | -0.345 | -0.028 | -0.086 | -0.076 | 0.005 | 0.034 | 0.01 | -0.008 | 0.085 | 0.059 | -0.036 | 0.015 | -0.043 | 0.031 | -0.016 | -0.088 | -0.062 |
| RAPGEF4 (UniProt Q8WZA2) | 0.115 | 0.051 | 0.04 | -0.061 | 0.07 | – | -0.107 | -0.139 | 0.097 | – | -0.075 | – | – | – | 0.088 | – | 0.201 | – | – | 0.038 |
| SACM1L (UniProt Q9NTJ5) | 0.026 | 0 | 0.062 | -0.094 | 0.031 | -0.065 | 0.058 | 0.005 | -0.055 | -0.096 | -0.011 | -0.022 | 0.044 | -0.002 | 0.012 | 0.012 | -0.009 | 0 | -0.024 | -0.002 |
| SAP30 (UniProt O75446) | -0.087 | 0.012 | -0.047 | 0.098 | -0.09 | 0.162 | – | 0.124 | -0.088 | – | – | 0.076 | 0.083 | 0.01 | -0.008 | 0.006 | -0.073 | – | 0.068 | -0.118 |
| SH2D1B (UniProt O14796) | -0.031 | -0.765 (active) | 0.075 | -0.201 | 0.102 | -0.692 | -0.479 | -0.08 | -0.072 | 0.06 | – | 0.018 | -0.421 | -0.319 | -1.18 (active) | 0.005 | -0.358 | -0.069 | 0.045 | -0.187 |
| RBM33 (UniProt Q96EV2) | -0.01 | 0.058 | -0.063 | -0.077 | 0.016 | 0.03 | -0.019 | 0.043 | -0.022 | -0.085 | -0.055 | 0.012 | -0.036 | -0.143 | 0.013 | -0.11 | 0.024 | -0.013 | 0.085 | -0.004 |
| RBIS (UniProt Q8N0T1) | -0.157 | -0.097 | -0.086 | 0.069 | -0.028 | 0.053 | -0.014 | -0.045 | 0.062 | 0.009 | 0.012 | -0.058 | -0.058 | 0.101 | 0.008 | -0.079 | 0.023 | 0.004 | -0.02 | 0.021 |
| RAB3IL1 (UniProt Q8TBN0) | 0.009 | 0.086 | 0.071 | 0.031 | 0.026 | 0.012 | 0 | -0.009 | -0.021 | 0.04 | -0.025 | 0.034 | -0.016 | 0.012 | -0.054 | -0.015 | -0.007 | 0.002 | -0.051 | 0.017 |
| RPAIN isoform 8 (UniProt Q86UA6) | -0.024 | 0.144 | 0.385 | -0.039 | 0.123 | – | 0.07 | 0.078 | -0.04 | -0.155 | -0.064 | – | – | – | -0.043 | – | -0.022 | -0.142 | -0.042 | – |
| SLC12A5 (UniProt Q9H2X9) | 0.089 | 0.001 | 0.028 | 0.027 | -0.07 | – | -0.039 | 0.083 | 0.234 | – | 0.009 | – | – | – | -0.034 | – | 0.002 | – | 0.117 | -0.001 |
| RELA (UniProt Q04206) | 0.03 | 0.036 | 0.005 | -0.029 | 0.018 | -0.086 | 0.059 | 0.055 | – | 0.017 | -0.04 | 0.006 | -0.023 | -0.295 (active) | – | -0.031 | 0.04 | -0.047 | -0.04 | 0.044 |
| RRAS2 isoform 4 (UniProt P62070) | 0.044 | 0.162 | -0.001 | -0.152 | -0.002 | -0.016 | -0.048 | -0.042 | 0.012 | -0.019 | -0.05 | -0.082 | 0.111 | -0.021 | 0.066 | 0.025 | 0.062 | -0.03 | 0.088 | -0.025 |
| SART3, A0A499FI31 | -0.011 | 0.097 | 0.049 | -0.124 | 0.012 | -0.056 | 0.078 | 0.051 | -0.03 | 0.038 | -0.057 | 0.039 | -0.02 | -0.189 | -0.128 | -0.261 (active) | 0.029 | -0.001 | 0.008 | 0.024 |
| SCO2 (UniProt O43819) | 0.062 | -0.106 | 0.05 | -0.016 | 0.14 | 0.026 | 0 | 0.061 | -0.031 | -0.134 | -0.058 | -0.014 | – | – | -0.042 | – | 0.107 | 0.039 | 0.014 | -0.035 |
| RAP1GDS1 isoform 5 (UniProt P52306) | 0.061 | -0.062 | 0.08 | 0.009 | -0.009 | -0.066 | 0.079 | 0.036 | -0.014 | -0.096 | 0.097 | 0.07 | -0.077 | -0.105 | -0.083 | 0.042 | -0.005 | 0.03 | -0.041 | 0.026 |
| RNF187 (UniProt Q5TA31) | -0.097 | -0.018 | -0.019 | -0.027 | 0.015 | -0.111 | -0.069 | 0.038 | 0.015 | 0.191 | 0.009 | 0.088 | 0.029 | -0.041 | 0.022 | -0.001 | -0.105 | 0.006 | -0.07 | 0.102 |
| SAMSN1 isoform 3 (UniProt Q9NSI8) | 0.024 | -0.082 | 0.043 | -0.027 | 0.006 | -0.077 | -0.013 | 0.019 | -0.052 | -0.069 | -0.049 | 0.04 | -0.036 | -0.169 | -0.09 | 0.02 | 0.029 | 0.037 | -0.015 | 0.048 |
| RBM48 isoform 2 (UniProt Q5RL73) | 0.081 | 0.25 | -0.069 | -0.06 | – | 0.152 | -0.245 | – | 0.041 | 0.072 | 0.118 | -0.012 | 0.13 | -0.006 | – | -0.034 | 0.047 | -0.457 | 0.127 | – |
| ROCK1 (UniProt Q13464) | 0.016 | -0.017 | 0.042 | – | -0.019 | -0.025 | 0.015 | 0.027 | -0.025 | -0.069 | -0.017 | -0.006 | -0.03 | 0.007 | -0.028 | 0.034 | -0.006 | 0.01 | -0.037 | 0.062 |
| RABGAP1L isoform 3 (UniProt Q5R372) | -0.018 | 0.005 | -0.004 | -0.138 | -0.013 | -0.018 | -0.011 | 0.05 | 0.052 | 0.046 | -0.045 | 0.024 | -0.031 | -0.001 | -0.038 | -0.037 | -0.005 | 0.013 | 0.016 | -0.001 |
